PAX8 reporter: inhibitors of PAX8 transcriptional activity in RMG-I cells; 360,000 tested, 1.2% active; AID 652154; RMG-I TPO-luciferase reporter, SteadyGlo, 24 h; inhibition, % at 12.6 µM;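 active means mean replicate inhibition at least 60% with every replicate also reaching 60%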;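 further: luciferase light reporting Pax8 driven TPO promoter activity; plate controls were median of neutral control wells for no effect and mitoxantrone controls for full effect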
EBV LMP1 NFkB: Epstein-Barr LMP1 NF-kappaB reporter inhibition; LMP1-induced NF-kappaB luciferase reporter cells, luminescence; inhibition, % at 12.5 µM; 350,000 tested, 0.69% active; AID 504558; in the data active means inhibition above about 41%;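 further: 0% = neutral control wells and 100% = reference inhibitor control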
TRPM1 prom inh: inhibitors of MITF-driven TRPM1 promoter in melanoma cells | AID 488899 | SK-MEL-5 TRPM1 promoter luciferase, 24 h | inhibition, % at 12.5 µM | 330,000 tested, 0.83% active;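 active means mean inhibition across replicates of 60% or more, whatever share of single replicates reaches that level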
Peg3 prom inh: inhibitors of Peg3 promoter. inhibition, % at 20 µM. 360,000 tested, 1.7% active. HeLa PEG-Prom luciferase reporter, luminescence, overnight. AID 588405;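 active means inhibition of at least 50% at 20 µM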
Shn3 3UTR inh: Schnurri-3 reporter inhibition in Clone20 osteoblasts | Clone20 osteoblast Shn3 3'UTR firefly luciferase, 24 h | 360,000 tested, 0.52% active | inhibition, % at 12.5 µM | AID 588674;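 active means mean inhibition of at least 75% with every replicate also reaching 75%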;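 further: 0% = median of neutral control wells and 100% = pilot-screen positive control compound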
HIF-2a inh: blocks HIF-2a reporter activity | AID 624352 | 786-0 RCC cells HIF-2a reporter, luciferase luminescence, overnight | inhibition, % at 18.8 µM | 360,000 tested, 0.72% active;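 active means inhibition of the luminescence signal of 40% or more relative to plate controls, in a single-dose primary screen at 18.75 µM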
* marks the source's active call; other numbers are inactive results; ? = inconclusive; / = no result shown; ! = not active in a repeat. The list is not random: actives were taken first. Their share in the collection is about 2.8%.

SMILES | PAX8 reporter | EBV LMP1 NFkB | TRPM1 prom inh | Peg3 prom inh | Shn3 3UTR inh | HIF-2a inh
Cc1ccc(Nc2nc(N)nc(CCl)n2)cc1 | 105.2* | -34.8 | -39.7 | -110.1 | -98.2 | -96.7
CS(=O)(=O)N(CC(=O)Nc1ccc(F)cc1F)C1CCCCC1 | 2.0 | 81.6* | 9.5 | 7.5 | 4.0 | 19.0
COc1ccc(CSC(=N)N)cc1[N+](=O)[O-] | / | -21.3 | 2.0 | 2.4 | -15.4 | 8.8
Cc1csc(N/N=C/c2ccccc2F)n1 | -67.9 | 86.9* | -50.5 | -258.4 | -82.2 | -274.4
CCCCOC(=O)/C=C/c1ccc(OC(=O)OC)c(OC(=O)OC)c1 | -76.9 | -15.1 | -19.5 | -152.3 | 96.2* | -153.8
COc1ccc(CN(C)C[C@H]2OCCCC[C@H](C)Oc3ccc(NC(=O)CCCN(C)C)cc3C(=O)N([C@@H](C)CO)C[C@@H]2C)cc1 | -19.6 | / | / | / | / | /
CCn1c2ccccc2c2cc(/C=N/NC(=O)c3ccncc3)ccc21 | 11.9 | ? | 4.2 | 62.4* | 14.3 | 10.8
C#CCOCCOCCOCCNc1nc(N2CCN(C(=O)CCCCCCCCCCNC(=O)[C@H]([C@@H](C)CC)n3cc(CCCCCN)nn3)CC2)nc(N2CCN(C(=O)CCCCCCCCCCNC(=O)[C@H](CCCCN)n3cc(CCCC(=O)O)nn3)CC2)n1 | / | 5.9 | -5.3 | -26.5 | -14.7 | -8.2
Nc1c(N(CCC2=CCCCC2)C(=O)COc2ccc(F)cc2Cl)c(=O)[nH]c(=O)n1Cc1ccccc1 | 8.7 | 6.1 | 97.5* | 106.0* | 77.5 | -2.8
N=c1n(CCO)c2ccccc2n1CCOc1ccc(Cl)cc1Cl | 11.1 | -56.9 | 4.0 | 103.3* | 11.5 | -0.8
C[C@@H]1CCCCO[C@H](CN(C)Cc2ccc(C(F)(F)F)cc2)[C@H](C)CN([C@@H](C)CO)C(=O)c2cc(NS(=O)(=O)c3ccccc3)ccc2O1 | 39.0 | / | / | / | / | /
C[C@@H]1CN([C@H](C)CO)C(=O)c2cc(NC(=O)Nc3ccc(F)cc3)ccc2O[C@@H]1CN(C)Cc1ccc2c(c1)OCO2 | 13.9 | / | / | / | / | /
O=C(Cc1ccccn1)N[C@@H]1CC[C@H](CCn2cc(-c3ccccc3)nn2)O[C@H]1CO | 4.4 | / | / | / | / | /
COc1cc2ncnc(N[C@H](C)c3ccccc3)c2cc1OC | / | 2.5 | 21.8 | 11.6 | 89.5* | 25.4
C=C1C(=O)[C@]23C[C@H]1CCC2[C@]1(C)C(=O)CC[C@@](C)(C(=O)O)C1C[C@@H]3O (some centres undefined) | 65.4* | / | / | 61.1* | 64.5 | 13.3
CCCNC(=O)C[C@H]1CC[C@@H]2[C@@H](COc3ccc(NC(=O)c4cccc(F)c4)cc3C(=O)N2C)O1 | 7.0 | / | / | / | / | /
CCCCc1nnc(NC(=O)CCS(=O)(=O)c2ccc(Cl)cc2)s1 | 76.8* | -4.0 | -6.4 | 12.5 | 4.2 | -4.1
C[C@@H]1CN([C@@H](C)CO)C(=O)c2cc(NC(=O)CCC(F)(F)F)ccc2O[C@@H](C)CCCCO[C@H]1CN(C)Cc1ccc(C(F)(F)F)cc1 | 75.4* | / | / | / | / | /
C[C@@H]1CCCCO[C@@H](CN(C)Cc2ccc(C(F)(F)F)cc2)[C@H](C)CN([C@H](C)CO)C(=O)c2cc(NC(=O)c3ccncc3)ccc2O1 | 35.4 | / | / | / | / | /
CCc1nc(N)nc(N)c1-c1ccc(Cl)c([N+](=O)[O-])c1 | 39.0 | 32.5 | 29.9 | 21.7 | 46.8 | 31.5
CCN(CC)CCCNC(=O)c1ccc2c(Cl)c3c(nc2c1)CCCC3 | -18.7 | 8.6 | 37.1 | 61.2* | -0.5 | 22.3
O=C(/C=C/c1ccccc1)c1c[nH]c2ccccc12 | -11.7 | -29.6 | -73.0 | -362.4 | -92.8 | -233.2
COc1cc(CCc2ccccc2)c(C(=O)O)c(O)c1CC=C(C)C | / | 9.9 | -1.2 | 13.9 | -2.9 | -5.6
O=C(COc1ccccc1[N+](=O)[O-])Nc1ccc(N2CCN(C(=O)c3cccs3)CC2)cc1 | 7.1 | 7.5 | 48.0 | 104.3* | 36.1 | -15.3
C[C@@H]1CCCCO[C@H](CN(C)C(=O)Nc2ccccc2)[C@@H](C)CN([C@H](C)CO)C(=O)c2cc(NC(=O)Nc3ccc(C(F)(F)F)cc3)ccc2O1 | 12.3 | / | / | / | / | /
SMILES | PAX8 reporter | EBV LMP1 NFkB | TRPM1 prom inh | Peg3 prom inh | Shn3 3UTR inh | HIF-2a inh
O=C(Cn1cc(Br)ccc1=O)Nc1ccc2c(c1)OCO2 | 6.8 | -14.3 | -4.4 | -18.9 | -0.5 | -9.4
Cc1ccc(CNC(=O)CSc2c3c(nc4ccc(Cl)cc24)CCCC3)o1 | / | 8.2 | 15.6 | 25.5 | 84.3* | 24.1
CCN(CC)c1ccc(/C=C/c2cccc[n+]2C)c(OC)c1 | 95.2* | 38.2 | 68.1* | 48.3 | 89.1* | -4.1
Cc1noc(C)c1NC(=O)Nc1ccc2c(c1)C(=O)N([C@@H](C)CO)C[C@H](C)[C@@H](CN(C)Cc1ccc(C(=O)O)cc1)OCCCC[C@H](C)O2 | -4.6 | / | / | / | / | /
COc1cccc(NC(=O)N(C)C[C@H]2Oc3cc(-c4ccccc4OC)ccc3S(=O)(=O)N([C@@H](C)CO)C[C@@H]2C)c1 | 32.7 | / | / | / | / | /
O=C(CSc1n[nH]c(=O)n1C1CC1)Nc1cc(Cl)ccc1Oc1ccccc1 | / | 36.5 | 12.8 | 50.1* | 59.6 | 12.7
CC(C)NC(=O)N(C)C[C@H]1OCCCC[C@H](C)Oc2ccc(NS(=O)(=O)c3ccc(F)cc3)cc2C(=O)N([C@@H](C)CO)C[C@@H]1C | -27.7 | / | / | / | / | /
CCCSc1ccc([C@@H]2[C@@H]3C(=O)N(C)C(=O)[C@@H]3[C@]3(C(=O)OC)CCCCN23)cc1OC | -10.5 | 9.0 | -0.3 | -0.8 | 11.0 | 1.7
CO[C@@H]1CN(C)C(=O)c2cc(NC(=O)c3cnccn3)ccc2OC[C@@H](C)N(CCc2ccccc2)C[C@@H]1C | -2.0 | / | / | / | / | /
Cc1ccc(C)c(N2N=C(C(=O)Nc3ccccc3N3CCOCC3)CCC2=O)c1 | 16.5 | -3.9 | 13.2 | 67.2* | 9.8 | 9.1
CCCCCn1c(=N)n(CC(O)COc2ccccc2OC)c2ccccc21 (centres undefined) | 9.6 | -4.6 | 6.0 | 43.0 | 86.3*! | -13.9
CCN1/C(=C/c2ccc3cc(C)cc(C)c3[n+]2CC)Sc2cc(C)ccc21 | 101.5* | 29.0 | 82.6* | 98.9* | 65.0 | -15.1
C[C@@H]1CN([C@@H](C)CO)C(=O)c2cc(NC(=O)Cc3cn(C)c4ccccc34)ccc2O[C@H]1CN(C)C | -12.1 | / | / | / | / | /
COc1ccc(C2CC(c3ccccc3)=NN2C(=O)COC(=O)c2cnc(Cl)c(Cl)c2)cc1 (centres undefined) | 12.8 | 8.4 | 10.9 | 99.4* | -0.9 | 1.9
NC(=NCCCCCCN=C(N)/N=C(\N)Nc1ccc(Cl)cc1)/N=C(\N)Nc1ccc(Cl)cc1 | 98.0*! | 10.3 | 30.9 | 101.6*! | 81.1 | 24.1
C[C@@H]1CN([C@H](C)CO)C(=O)c2cc(NS(=O)(=O)c3ccc(Cl)cc3)ccc2O[C@@H](C)CCCCO[C@H]1CN(C)C(=O)C1CCCCC1 | 85.4* | / | / | / | / | /
C=C[C@]1(C)C=C2CCC3[C@](C)(CCC[C@@]3(C)C(=O)O)C2CC1 (some centres undefined) | / | 7.7 | 6.2 | 10.2 | 11.0 | 8.8
Cc1cccnc1C(c1ccc(F)cc1)N(C)C(=O)C1CCN(CCOc2ccc(Cl)cc2Cl)CC1 (centres undefined) | 13.7 | / | / | 98.0* | 2.9 | -1.7
C[C@H](CO)N1C[C@H](C)[C@H](CN(C)C)Oc2ccc(NC(=O)Cn3cnnn3)cc2CC1=O | -5.3 | / | / | / | / | /
C[C@H]1CCCCO[C@@H](CN(C)S(=O)(=O)c2ccccc2)[C@@H](C)CN([C@@H](C)CO)C(=O)c2cc(NC(=O)Nc3ccc(C(F)(F)F)cc3)ccc2O1 | 75.8* | / | / | / | / | /
C(=Cc1nc2ccccc2o1)c1ccc2c(c1)OCO2 | 3.4 | 45.2* | / | -34.1 | 19.3 | -2.8
C=C1C(=O)O[C@@]23[C@H]1CC[C@@H](C)[C@@H]2CC[C@@]1(C)O[C@@H]31 | / | 8.0 | 84.8* | -102.2 | -19.3 | 18.7
COc1ccc(CNC(=O)C(c2ccncc2)N(C(=O)Cc2cccs2)c2ccccc2)cc1 (centres undefined) | 7.1 | -0.2 | 20.4 | 3.6 | -8.3 | 15.5
